Screening data deposited in PubChem BioAssay by several laboratories.
Only some compounds are listed: those with a hit (about 0.82% of all), similar ones and a draw of the others.
TcdB GH inh – TcdB glycohydrolase inhibitors, primary screen, biochemical, single point, plate reader | Toxin B (Clostridioides difficile), P18177 | TcdB glycohydrolase enzymatic assay | inhibition, % at 9.99 µM | hit rate 0.24% among 350,000; in the data active = inhibition above about 10%
DUSP3 inh – VHR1 phosphatase inhibitors, primary screen, biochemical, absorbance, uHTS; Dual specificity protein phosphatase 3 (Homo sapiens), P51452; recombinant VHR phosphatase, pNPP absorbance; inhibition, % at 13.3 µM; hit rate 0.52% among 290,000; in the data active = inhibition above about 50%
Target sequence (P51452 whole entry, looked up): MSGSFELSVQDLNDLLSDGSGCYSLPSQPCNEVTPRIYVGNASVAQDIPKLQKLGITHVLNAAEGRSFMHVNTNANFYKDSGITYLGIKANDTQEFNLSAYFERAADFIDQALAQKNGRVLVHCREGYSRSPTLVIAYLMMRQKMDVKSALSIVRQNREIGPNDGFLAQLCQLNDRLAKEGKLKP
PrPC surface inh – inhibitors of human cell surface prion protein PrPC, primary screen, cell-based, TR-FRET; TR-FRET read-out; inhibition, % at 13.8 µM; hit rate 0.43% among 370,000; AID 720596, 2013; in the data active = inhibition above about 24%; note: 0% = median of the test wells and 100% = reference compound wells
Numbers without * were called inactive; / = no result shown.

SMILES	TcdB GH inh	DUSP3 inh	PrPC surface inh
CNC[C@@H]1Oc2cc(-c3ccccc3F)ccc2S(=O)(=O)N([C@@H](C)CO)C[C@H]1C	0	/	/
O=c1[nH]c(SCc2ccc(Cl)cc2)nc2ccsc12	1	17	4
C[C@@H]1CCCCO[C@H](CN(C)Cc2ccncc2)[C@H](C)CN([C@H](C)CO)C(=O)c2cc(NC(=O)c3ccccc3)ccc2O1	-1	/	/
COc1cccc(OCc2cc(C(=O)N(Cc3nccn3C)C(C)C)no2)c1	3	-2	-3
Cc1noc(C)c1S(=O)(=O)Nc1ccc2c(c1)C(=O)N([C@H](C)CO)C[C@H](C)[C@H](CN(C)C(=O)CCC(F)(F)F)OCCCC[C@@H](C)O2	0	/	/
Cc1cc(NC(=O)CSc2ccccc2)no1	/	0	4
Cc1[nH]c2ccc(Br)cc2c(=O)c1CN1CCOCC1	/	17	0
CC(Oc1ccc2c3c(c(=O)oc2c1)CCCC3)C(=O)NCCCn1ccnc1 (configuration not stated)	0	58*	0
CCOc1cc(C2C(C#N)=C(N)OC(C)=C2C(C)=O)cc(Br)c1O (configuration not stated)	/	50*	-7
C[C@H]1CN([C@@H](C)CO)S(=O)(=O)c2ccc(C#Cc3ccccc3F)cc2O[C@H]1CN(C)C(=O)c1ccc2c(c1)OCO2	1	/	/
COc1ccc(CCNC(=O)COc2ccc3c(C)cc(=O)oc3c2)cc1	-1	/	-9
COC(=O)C[C@H]1CC[C@H]2[C@@H](COC[C@H](O)CN2C(=O)Nc2ccccc2OC)O1	2	/	/
Cc1ccc(C(=O)Nc2nnc(CC(=O)N/N=C/c3ccc(O)c(O)c3)s2)cc1	1	54*	-1
Cc1ccccc1CNS(=O)(=O)c1csc(C(N)=O)c1	0	56*	-7
CCc1ccc([C@@H]2CC=C(C(=O)O)CN2S(=O)(=O)c2ccc(C)cc2)cc1	1	/	-1
COc1ccccc1-n1cc(C(=O)NCC(=O)N2CCN(c3ccccc3)CC2)c2ccccc2c1=O	/	51*	0
COc1ccc(NC(=O)c2cc(-c3cc(Cl)ccc3OC)n[nH]2)cc1OC	0	/	19
COc1ccc(Cl)cc1NC(=O)CSc1nnc(-c2ccco2)o1	19*	10	-7
CCC(=O)Nc1ccc2c(c1)OC[C@@H](C)N(C(=O)NC(C)C)C[C@@H](C)[C@@H](OC)CN(C)C2=O	18*	/	/
COc1ccc(S(=O)(=O)N(C)CC(=O)N2CCN(C)CC2)cc1Cl	2	53*	-5
CN1C(=O)c2cc(NS(=O)(=O)c3ccccc3Cl)ccc2OC[C@@H]2O[C@H](CC(=O)O)CC[C@H]21	-1	/	/
C[C@H](CO)N1C[C@H](C)[C@@H](CN(C)C(=O)Cc2ccccc2)OCCCC[C@H](C)Oc2ccc(N(C)C)cc2C1=O	-16	/	/
O=C(CC1CC1)N1[C@@H]2CN(S(=O)(=O)c3ccccc3)c3ccccc3[C@@H]2[C@@H]1CO	1	/	/
CO[C@@H]1CN(C)C(=O)c2cc(NC(=O)c3cnccn3)ccc2OC[C@H](C)N(CCc2ccccc2)C[C@@H]1C	0	/	/
C[n+]1cn(/N=C/c2ccccc2)c2ccccc21	/	54*	8
SMILES	TcdB GH inh	DUSP3 inh	PrPC surface inh
C[C@H](CO)N1C[C@H](C)[C@@H](CN(C)Cc2ccccn2)Oc2cc(C#C[C@@H](C)O)ccc2S1(=O)=O	0	/	/
O=c1c2ccccc2nc(/C=C/c2ccc(O)cc2)n1-c1ccccc1O	12*	21	-2
N#C[C@H]1[C@@H](c2ccc(C#CC3CCCCC3)cc2)[C@H](CO)N1C(=O)Cc1ccccn1	1	/	/
COc1cccc(-c2cnc3c(c2)C(=O)N([C@H](C)CO)C[C@H](C)[C@H](CN(C)C(=O)NC2CCCCC2)O3)c1	0	/	/
CC(=O)N1CCC(N(CCCOC(C)C)S(=O)(=O)c2ccc([N+](=O)[O-])cc2)CC1	2	53*	-46
Cc1noc(C)c1S(=O)(=O)Nc1ccc2c(c1)C(=O)N([C@H](C)CO)C[C@H](C)[C@H](CN(C)Cc1ccc(Oc3ccccc3)cc1)O2	-1	/	/
O=c1c2ccc(Cl)cc2[nH]c(=S)n1-c1cccnc1	10*	7	0
COc1cccc(/C=N/NC(=O)CSc2cccc3cccnc23)c1	3	12	2
COc1ccc2cc3c(nc2c1)OCC3	11*	9	-4
CC(=O)N[C@H]1CC[C@@H](CC(=O)NCC2CCCCC2)O[C@H]1CO	1	/	/
C[C@H](O)C#Cc1cnc2c(c1)C(=O)N([C@H](C)CO)C[C@@H](C)[C@@H](CN(C)C(=O)c1ccncc1)O2	-1	/	/
COC(=O)C[C@H]1C[C@H]2c3cc(NS(=O)(=O)c4ccc(F)cc4)ccc3O[C@H]2[C@H](CO)O1	1	/	/
O=C(Nc1ccc2nc(-c3ccco3)c(-c3ccco3)nc2c1)N1CCCCCC1	/	17	/
O=C(C[C@H]1CC[C@@H]2[C@H](COC[C@H](O)CN2Cc2ccc(Cl)cc2)O1)NCc1cccc(F)c1	0	/	/
COc1ccc(NC(=O)CN(C)C(=O)c2cccc3ccccc23)cc1	1	/	-1
Cc1noc(C)c1NC(=O)Nc1ccc2c(c1)CC(=O)N([C@@H](C)CO)C[C@@H](C)[C@@H](CN(C)C)O2	1	/	/
COc1ccc(C(=O)C2CCCN(C(=O)Cn3nc(C)cc3C)C2)cc1F (configuration not stated)	1	4	-6
O=C(Nc1scc(-c2ccc(F)cc2)c1C(=O)O)c1ccco1	/	8	1
C[C@@H]1CCCCO[C@@H](CN(C)Cc2ccc(C(=O)O)cc2)[C@H](C)CN([C@@H](C)CO)C(=O)c2cc(NS(=O)(=O)c3ccc(Cl)cc3)ccc2O1	0	/	/
C[C@H]1CN([C@@H](C)CO)C(=O)c2cc(NS(=O)(=O)c3cccs3)ccc2O[C@H]1CN(C)S(=O)(=O)c1cn(C)cn1	-1	/	/
NC1=NC2(CCCCC2)N(c2ccc(F)cc2)C(N)=N1	/	53*	-1
COc1cc2c3cc1Oc1c(OC)c(OC)cc4c1[C@H](Cc1ccc(cc1)Oc1cc(ccc1O)C[C@H]3N(C)CC2)N(C)CC4	-7	/	-5
COc1ccc(Nc2ccc(C(=O)O)cc2[N+](=O)[O-])cc1	-1	26	-35
CCCNC(=O)N1C[C@@H]2[C@H](c3ccccc31)[C@H](CO)N2C(=O)NCCC	-2	/	/
O=C(C[C@@H]1CC[C@H]2[C@@H](COC[C@@H](O)CN2Cc2ccc(Oc3ccccc3)cc2)O1)Nc1nccs1	27*	/	/
SMILES	TcdB GH inh	DUSP3 inh	PrPC surface inh
CC(=O)NC1(C(F)(F)F)C(=O)Nc2c1c(=O)[nH]c(=O)n2Cc1ccco1 (configuration not stated)	/	7	5
C[C@H](CO)N1C[C@H](C)[C@@H](CN(C)Cc2ccc(Oc3ccccc3)cc2)Oc2c(NC(=O)Nc3ccc(F)cc3)cccc2C1=O	-2	/	/
CC1(C)CC(=O)C(C=Nc2ccc(N)cc2)=C(O)C1	13*	22	-11
COC(=O)C[C@@H]1CC[C@@H]2[C@H](COC[C@H](O)CN2C(=O)Nc2ccccc2OC)O1	13*	/	/
O=C(NCc1cc(C(F)(F)F)ccc1Cl)c1cccc2c1C(=O)c1ccc(N3CCC(N4CCCCC4)CC3)cc1S2(=O)=O	1	/	46*
N#C[C@@H]1[C@@H](c2ccccc2)[C@H](CO)N1C(=O)C1CCCC1	-4	/	/
Cc1cccc(-n2nnc(C(=O)NC3CCCc4ccccc43)c2N)c1 (configuration not stated)	/	52*	15
CO[C@H](CN(C)S(=O)(=O)c1ccc(Cl)cc1)[C@@H](C)CN([C@@H](C)CO)S(=O)(=O)c1cccc(Cl)c1	1	/	/
